# Compounds with a hit are over-represented: about 7.6% of the library has one in this group of screens.
# Cy5 interf NS3h – Cy5 fluorescence quenchers or enhancers, artefact control for HCV NS3 helicase inhibitor project, biochemical, ChemBridge library, Cy5 readout; Cy5-dT15 DNA with NS3h, fluorescence interference; actives lie on both sides; signal over control mean, under 1 quenches; fluorescence interference ratio at 100 µM; 16,000 tested, 6% active; AID 720488, 2013;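 active means compound fluorescence over control fluorescence at most 0.8, a quencher, or at least a set upper limit, an enhancer; inactive means ratio between 0.8 and the set upper limit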
# NS3h inh CB – HCV NS3 helicase inhibitors, primary screen, biochemical, fluorescence polarization, ChemBridge library; 16,000 tested, 1.6% active; NS3h Cy5-dT15 DNA binding; AID 687043, 2013; Hepatitis C virus NS3 helicase; inhibition, % at 100 µM;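 active means inhibition above the average over every tested compound plus 3 SD, cut at about 40% in these data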
# Numbers without * were called inactive.
SMILES,Cy5 interf NS3h,NS3h inh CB
O=C1NN(c2ccc(F)cc2)C(=O)/C1=C\c1ccc(-c2cccc(C(=O)O)c2)o1,0.818,15.1
O=C(Cc1ccc(Cl)cc1)Nc1cccnc1,0.714*,18.6
O=C(Nc1ccc2c(c1)C(=O)OC2)NC1CCCCC1,1.4*,21.2
Cc1ccc(S(=O)(=O)Nc2ccccc2/C=N\n2cnnc2)cc1,1.13,4.3
O=C(/C=C/c1ccc(S(=O)(=O)Nc2ccccc2)cc1)C1C(=O)c2ccccc2C1=O,0.472*,-37.8
O=C1NC(=S)N/C1=C/c1ccc(OCc2ccccc2)c(Br)c1,0.985,-3.9
COc1cc([N+](=O)[O-])ccc1-c1ccc(/C=C2\C(=O)NC(=S)N(c3ccc(C)cc3)C2=O)o1,1.12,23.3
O=C(O)CCC(C(=O)O)N1C(=O)/C(=C\C(Cl)=C/c2ccc([N+](=O)[O-])cc2)SC1=S (stereo unspecified),0.635*,11.5
Cc1ccc(S(=O)(=O)C(CC(=O)c2ccc(O)cc2)c2ccccc2)cc1 (stereo unspecified),0.961,-5.4
COc1ccc(/C=C(\C#N)c2nc(-c3ccc(C)cc3)cs2)cc1,0.929,-1.8
COC(=O)c1ccc(/C=N\NC(=O)/C(=C/c2ccc(N(C)C)cc2)NC(=O)c2ccccc2)cc1,1.05,21.4
Cc1ccc(C2CC(C(F)(F)F)n3nc(C(=O)N4CCN(c5ccc(F)cc5)CC4)c(Cl)c3N2)cc1 (stereo unspecified),0.49*,10.5
Cc1ccc(NC(=O)c2ccc(Oc3ccc([N+](=O)[O-])cc3)cc2)cc1C,0.947,5.0
O=C1N=C2N(CCN3CCOCC3)c3ccccc3N2/C1=C\c1ccc([N+](=O)[O-])s1,1.04,5.8
COc1ccc(NC(=O)/C(C#N)=C\c2ccc(-c3ccc([N+](=O)[O-])cc3Br)o2)cc1,1.09,11.6
O=C1/C(=C/c2ccccc2[N+](=O)[O-])SC(=S)N1c1cccc(C(F)(F)F)c1,0.758*,-2.1
CCOc1ccc(N(CC(=O)N[C@@H]2C[C@H]3CC[C@@H]2C3)S(=O)(=O)c2ccc(SC)cc2)cc1,0.973,-5.0
O=C(/C=C/c1ccccc1)NC(=S)Nc1cccc(NC(=O)c2ccccc2Cl)c1,0.95,-2.3
Cc1cc(Cl)ccc1OCC(=O)Nc1ccc(F)c([N+](=O)[O-])c1,0.908,11.4
O=C1c2ccc(-c3nc4ccccc4c(=O)o3)cc2C(=O)N1c1c[nH]c(=O)[nH]c1=O,0.997,41.3*
CCC1=NN(C(=O)c2cccnc2)C(O)(c2ccccc2)C1 (stereo unspecified),1.01,7.9
Cc1ccc(/C=C(\C#N)C(=O)Nc2ccccc2)cc1[N+](=O)[O-],0.97,7.6
CCN(CC)c1ccc(/C=C2\C(=O)NC(=O)N(c3ccccc3OC)C2=O)cc1,1.05,4.3
O=C(Nc1ccc(NC(=O)c2ccc(Cl)cc2Cl)cc1)c1ccc(Cl)c(Cl)c1,0.966,-16.9
O=C(NCCCN1CCOCC1)c1cc2n(n1)C(C(F)(F)F)CC(c1ccc(Cl)c(Cl)c1)N2 (stereo unspecified),0.977,9.4
SMILES,Cy5 interf NS3h,NS3h inh CB
CCOc1ccccc1NC(=O)c1ccc([N+](=O)[O-])cc1,1.02,-7.3
COC(=O)c1sc(NC(=O)c2cc([N+](=O)[O-])ccc2Cl)c(C(=O)OC)c1C,1.06,6.5
O=C1C(=O)N(Cc2ccccc2)C(c2ccc(Cl)cc2)C1=C(O)c1ccccc1 (stereo unspecified),1.02,8.0
O=C(NCc1ccc2c(c1)OCO2)c1ccco1,0.737*,15.0
CC(C)CCNC(=O)c1cccc([N+](=O)[O-])c1,1.04,16.6
CC(C)(C)CC(C)(C)NC(=O)CSc1nc2ccccc2o1,0.912,6.1
CC(=O)c1cccc(NC(=O)Nc2ccc(Cl)cc2)c1,0.884,15.5
O=C1C(=Cc2ccc(Br)cc2)C(=O)c2ccccc21,1.01,9.1
COCCNC(=O)c1cc2n(n1)C(C(F)(F)F)CC(c1ccc(F)cc1)N2 (stereo unspecified),1.03,1.7
CN(C)c1ccc(C(=O)N2CCN(c3ccccc3)CC2)cc1,0.965,-3.4
CCOC(=O)Cc1csc(NC(=O)COc2ccc(-c3ccccc3)cc2)n1,0.784*,13.2
O=C1/C(=C\c2cccc([N+](=O)[O-])c2)SC(=S)N1c1cccc(C(F)(F)F)c1,0.971,34.2
CCOC(=O)c1sc(NC(=O)c2cc3n(n2)C(C(F)(F)F)CC(c2ccc4c(c2)OCO4)N3)c(C(=O)OCC)c1C (stereo unspecified),1.02,2.3
CCOC(=O)c1c(C)oc2c(Br)cc(NS(=O)(=O)c3ccccc3)cc12,0.972,13.9
Cn1c(=O)cc(-c2ccccc2)c2ccccc21,0.692*,14.1
c1ccc(NC2=Nc3cccc4cccc2c34)cc1,0.588*,23.5
O=C1/C(=C/c2cccc([N+](=O)[O-])c2)SC(=S)N1C1CCS(=O)(=O)C1 (stereo unspecified),0.348*,15.4
COc1ccc(OC)c(N(CC(=O)Nc2ccccc2Br)S(C)(=O)=O)c1,0.822,5.2
Cc1ccc(N(CC(=O)Nc2ccc(Br)cc2)S(C)(=O)=O)cc1Cl,1.08,21.2
COc1cccc(C2C(C(=O)Nc3ccccc3)=C(C)N=c3s/c(=C\c4ccc(N(C)C)o4)c(=O)n32)c1 (stereo unspecified),1.03,1.5
Cc1ccc(N2NC(=O)/C(=C/c3cccc(Br)c3)C2=O)cc1,0.785*,23.1
Cc1ccc2nc(/C(C#N)=C/c3ccc(-c4ccc(Cl)cc4)o3)[nH]c2c1,0.771*,-50.7
Cc1c(C(=O)Nc2ccc([N+](=O)[O-])cc2)cnn1-c1ccccc1,0.578*,5.0
COc1cc(Br)c(-c2cc3c(ccc4ccccc43)oc2=O)cc1OC,0.948,-6.5
COc1ccc(CC(=O)NCC2CCCO2)cc1OC (stereo unspecified),1.06,0.9
SMILES,Cy5 interf NS3h,NS3h inh CB
COCCNC(=S)Nc1ccc(OC)cc1,0.768*,7.7
COc1ccc(OC)c(C2C(=C(O)c3ccccc3)C(=O)C(=O)N2c2cccc([N+](=O)[O-])c2)c1 (stereo unspecified),0.925,8.8
C=CCc1ccccc1OCCOc1ccc(/C=C2/SC(=S)N(C)C2=O)cc1,0.994,-2.5
O=C(Nc1ccc(-c2nc3ccccc3c(=O)o2)cc1)c1ccccc1F,0.885,-1.6
Nc1nonc1-n1nnc(CN2CCCCCC2)c1CN1CCCCCC1,1.22*,3.1
Cc1ccc(-c2n[nH]c3c2C(c2cccc([N+](=O)[O-])c2)N(c2ccc(F)cc2)C3=O)cc1 (stereo unspecified),1.08,8.2
O=C(N=Nc1c(O)[nH]c(=O)[nH]c1=O)c1cncc(Br)c1,1.01,19.4
CS(=O)(=O)N1CCN(C(=O)c2ccc(-c3ccccc3)cc2)CC1,0.622*,0.3
O=C(Nc1ccc(C(=O)O)cc1)/C(=C/c1cccc([N+](=O)[O-])c1)NC(=O)c1ccccc1,0.968,0.9
O=C(O)C(Cc1ccccc1)N1C(=O)/C(=C/C(Cl)=C/c2ccc([N+](=O)[O-])cc2)SC1=S (stereo unspecified),0.782*,-1.9
CCCC1(O)CC(c2cc(OC)ccc2OC)NC(c2cc(OC)ccc2OC)C1C (stereo unspecified),1.01,-17.9
Cc1cc(/C=C(\C#N)C(=O)Nc2ccccc2)c(C)n1-c1ccc2ccccc2c1,0.94,1.4
CCCCOc1ccc(-c2c(C#N)c(N)nc(SCc3ccc(Cl)cc3)c2C#N)cc1,0.993,-9.4
COc1cccc(/C=c2/sc3nc4ccccc4n3c2=O)c1,1.01,6.1
CCCCCC12CCC(O)(CC1)C/C2=N\NS(=O)(=O)c1ccc(C)cc1,0.728*,19.8
O=C(CSCC(=O)Nc1ccc([N+](=O)[O-])cc1)Nc1ccccc1,0.623*,5.9
